Results filed as inconclusive are left out. Entries that show only a call come without a potency. The source made the active and inactive calls. Calls follow the shape of the dose curve; as a rule, active = well fitted cell-killing curve with a large enough effect; inconclusive = small, poorly fitted or top-dose-only effect, or effect the other way; inactive = flat fitted curve, though single readings scatter.
Test system: PA-1
Assay: Primary qHTS to identify gynecologic anti-cancer compounds using libraries of approved drugs and bioactive compounds (AID 1345084); also: nearly all actives have a fitted effect of over 55% in size
Conditions: Gynecologic cancer cell panel viability, ATPlite luminescence, 48 h; series mostly up to 57.5 µM
Method in brief: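 48 h compound exposure at 37 C, 5% CO2; five-point qHTS. ATPlite luminescence readout of cell ATP.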
Potency is read from the fitted curve at half-maximal effect.

| SMILES | Potency |
| --- | --- |
| C1CN2CCC1CC2 | inactive |
| CCC1(CC)C(=O)NC(=O)NC1=O | inactive |
| CC(C)(C)OC(=O)c1ncn2c1[C@@H]1CCCN1C(=O)c1c(Br)cccc1-2 | inactive |
| CN1C(=O)CN=C(c2ccccc2)c2cc([N+](=O)[O-])ccc21 | inactive |
| CCOC(=O)C(c1c(O)c2ccccc2oc1=O)c1c(O)c2ccccc2oc1=O | inactive |
| CNC(C)Cc1ccccc1OC (stereo not given) | inactive |
| ClCc1cccc(Cl)c1 | inactive |
| CC(CC(C(N)=O)(c1ccccc1)c1ccccc1)N(C)C (stereo not given) | inactive |
| CC1Sc2c(C(=O)O)c(=O)c3cc(F)c(N4CCNCC4)cc3n21 (stereo not given) | inactive |
| O=C(CBr)Nc1ccc(Cl)cc1C(=O)c1ccccc1F | inactive |
| COP(=O)(OC)C(O)C(Cl)(Cl)Cl (stereo not given) | inactive |
| C[C@H]1CNCCc2ccc(Cl)cc21 | inactive |
| COc1cc(N)c(Cl)cc1C(=O)NC1CN2CCC1CC2 (stereo not given) | inactive |
| COC(=O)C1=CCCN(C)C1 | inactive |
| C[C@@H]1CN(C2CCC(C#N)(c3ccc(F)cc3)CC2)CC[C@]1(C(=O)O)c1ccccc1 (stereo not given in full) | inactive |
| CCOC(=O)NC(O)C(Cl)(Cl)Cl (stereo not given) | inactive |
| OC(O)C(Cl)(Cl)Cl | inactive |
| ClCCCN1CCN(c2cccc(Cl)c2)CC1 | inactive |
| C#C[C@]1(O)C=C[C@H]2[C@@H]3CCC4=CC(=O)CC[C@@H]4[C@H]3CC[C@@]21CC | inactive |
| O=c1[nH]c2cc(Cl)ccc2n1C1CCNCC1 | inactive |

| SMILES | Potency |
| --- | --- |
| O=C(O)Cc1ccccc1 | inactive |
| CC(C)(O)C(Cl)(Cl)Cl | inactive |
| C[N+]1(CCC(C(N)=O)(c2ccccc2)c2ccccc2)CCCCC1 | inactive |
| CCc1ccc(C2CCNCC2)cc1 | inactive |
| C[C@]12CC[C@H]3[C@@H](CCC4=CC(=O)CC[C@@H]43)[C@@H]1CC[C@@H]2O | 10 µM (active) |
| Cc1ccc(N=CN(C)C=Nc2ccc(C)cc2C)c(C)c1 | inactive |
| COP(=O)(OC)OC=C(Cl)Cl | inactive |
| CCN1CCCC1CNC(=O)C(O)(c1ccccc1)c1ccccc1 (stereo not given) | inactive |
| CN(C)C(=O)Oc1cc(OC(=O)N(C)C)cc(C(O)CNC(C)(C)C)c1 (stereo not given) | inactive |
| O=C1CN2CCOC2(c2ccccc2Cl)c2cc(Cl)ccc2N1 (stereo not given) | inactive |
| COP(=S)(OC)Oc1ccc(Sc2ccc(OP(=S)(OC)OC)cc2)cc1 | inactive |
| O=C(O)c1nn(Cc2ccc(Cl)cc2Cl)c2ccccc12 | inactive |
| COCC(=O)N(c1c(C)cccc1C)C(C)C(=O)OC (stereo not given) | inactive |
| NC(=O)OCCCc1ccccc1 | inactive |
| CCN(CC)CCOC(=O)C(C)(c1ccccc1)c1ccccc1 | inactive |
| CCOP(=S)(OCC)O/N=C(\C#N)c1ccccc1 | inactive |
| O=C(CCCCl)c1ccc(F)cc1 | inactive |
| C[N+]1(C)[C@@H]2CC[C@H]1CC(OC(=O)C(CO)c1ccccc1)C2 (stereo not given in full) | inactive |
| CC1=C2[C@H]3OC(=O)[C@@H](C)[C@@H]3CC[C@@]2(C)C=CC1=O | inactive |
| Sc1ccccc1Cl | inactive |

Source: PubChem BioAssay (NCATS)
